Assay results reported in the supplement of paper PMC8728848.
Only a selection was taken, and the strongest signals are over-represented in it overall.

Tests used:
Test in all cases: glycan array binding signal (z-score within array); higher = stronger binding
Details in all cases: glycan notation: IUPAC condensed, linker removed
[1] = biological target: Neu5Ac(a2-3)Gal(b1-3)[Fuc(a1-4)]GlcNAc
Procedure, shortened: (§1)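 Glycan array binding is given as a within-array Z-score, which can be read as non-binding when negative. The arrays, 3228 of them, came from the Consortium for Functional Glycomics database and were retained only where the protein sequence was available. Z-scores were averaged across arrays of the same protein sequence at different concentrations or buffers and across linkers.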

[2] = biological target: Neu5Ac(a2-3)Gal(b1-4)GlcNAc(b1-2)Man(a1-3)[Neu5Ac(a2-3)Gal(b1-4)GlcNAc(b1-2)Man(a1-6)]Man(b1-4)GlcNAc(b1-4)[Fuc(a1-6)]GlcNAc
Procedure, shortened: as §1

[3] = biological target: Neu5Ac(a2-3)Gal(b1-4)GlcNAc(b1-2)[Neu5Ac(a2-3)Gal(b1-4)GlcNAc(b1-4)]Man(a1-3)[GlcNAc(b1-4)][Neu5Ac(a2-3)Gal(b1-4)GlcNAc(b1-2)[Neu5Ac(a2-3)Gal(b1-4)GlcNAc(b1-6)]Man(a1-6)]Man(b1-4)GlcNAc(b1-4)GlcNAc
Procedure, shortened: as §1

[4] = biological target: Neu5Ac(a2-3)Gal(b1-4)GlcNAc(b1-3)Gal(b1-4)GlcNAc(b1-3)Gal(b1-4)GlcNAc
Procedure, shortened: as §1

[5] = biological target: Neu5Ac(a2-3)Gal(b1-4)GlcNAc(b1-6)[Neu5Ac(a2-3)Gal(b1-3)]GalNAc
Procedure, shortened: as §1

[6] = biological target: Neu5Ac(a2-3)Gal(b1-4)[Fuc(a1-3)]GlcNAc(b1-3)Gal(b1-4)[Fuc(a1-3)]GlcNAc(b1-3)Gal(b1-4)[Fuc(a1-3)]GlcNAc
Procedure, shortened: as §1

[7] = biological target: Neu5Ac(a2-6)Gal(b1-4)GlcNAc(b1-3)Gal(b1-3)GlcNAc
Procedure, shortened: as §1

[8] = biological target: Neu5Ac(a2-6)Gal(b1-4)GlcNAc(b1-3)Gal(b1-4)GlcNAc(b1-3)[Neu5Ac(a2-6)Gal(b1-4)GlcNAc(b1-3)Gal(b1-4)GlcNAc(b1-6)]GalNAc
Procedure, shortened: as §1

[9] = biological target: Neu5Ac(a2-6)GalNAc
Procedure, shortened: as §1

[10] = biological target: Neu5Ac(a2-8)Neu5Ac(a2-3)Gal(b1-4)Glc
Procedure, shortened: as §1

[11] = biological target: Neu5Ac(a2-8)Neu5Ac(a2-8)Neu5Ac(a2-3)[Gal(b1-3)GalNAc(b1-4)]Gal(b1-4)Glc
Procedure, shortened: as §1

B1: FliC (Pseudomonas aeruginosa), P72151 (protein)
chain: MALTVNTNIASLNTQRNLNASSNDLNTSLQRLTTGYRINSAKDDAAGLQISNRLSNQISGLNVATRNANDGISLAQTAEGALQQSTNILQRIRDLALQSANGSNSDADRAALQKEVAAQQAELTRISDTTTFGGRKLLDGSFGTTSFQVGSNAYETIDISLQNASASAIGSYQVGSNGAGTVASVAGTATASGIASGTVNLVGGGQVKNIAIAAGDSAKAIAEKMDGAIPNLSARARTVFTADVSGVTGGSLNFDVTVGSNTVSLAGVTSTQDLADQLNSNSSKLGITASINDKGVLTITSATGENVKFGAQTGTATAGQVAVKVQGSDGKFEAAAKNVVAAGTAATTTIVTGYVQLNSPTAYSVSGTGTQASQVFGNASAAQKSSVASVDISTADGAQNAIAVVDNALAAIDAQRADLGAVQNRFKNTIDNLTNISENATNARSRIKDTDFAAETAALSKNQVLQQAGTAILAQANQLPQAVLSLLR
Which results are given for B1?
glycan array binding signal (z-score) [1]: -0.192; glycan array binding signal (z-score) [2]: 20.9; glycan array binding signal (z-score) [3]: 8.36; glycan array binding signal (z-score) [4]: 0.251; glycan array binding signal (z-score) [5]: 0.476; glycan array binding signal (z-score) [6]: 3.22; glycan array binding signal (z-score) [7]: -0.117; glycan array binding signal (z-score) [8]: -0.127; glycan array binding signal (z-score) [9]: 1.71; glycan array binding signal (z-score) [10]: 2.98; glycan array binding signal (z-score) [11]: -0.227
